Screening results (PubChem)
SNCA expr inhib: SNCA gene expression inhibition; AID 1671194; Potency, µM (titrated, usually from 57.2 µM), inactives show at the top dose activity change, negative = inhibition, actives largely listed as inhibitors; HEK-293 SNCA-luciferase knock-in, luminescence, 24 h; 0.17% of 140,000 active;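 further: potency means the concentration at half of the fitted maximal effect; plate controls were DMSO cells for no effect and cell-free wells for full effect; nearly all actives have a fitted effect of over 45% in size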
SNCA viab count: cell viability loss counter-screen. HEK-293-SNCA-luc viability, GF-AFC fluorescence, 24 h. Potency, µM (titrated, usually from 57.1 µM), for the others: at the highest dose activity change, negative = cytotoxicity, usual class: cytotoxic. 0.12% of 150,000 active;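 further: potency means the concentration at half of the fitted maximal effect; 0% = DMSO-treated cells and -100% = medium-only wells without cells; nearly all actives have a fitted effect of over 30% in size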
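HEK-293-SNCA-luc cells (1500/well) plated 24 h, then exposed 24 h to a dilution series; GF-AFC added 30 min at 37C, fluorescence 405/540 nm; normalised to medium-only and DMSO wells, Hill fit.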
KDM5B inhibitor: inhibitors of human KDM5B histone demethylase | Potency, µM (highest dose often 57.7 µM), usual class: inhibitors | KDM5B demethylase, FDH-coupled NADH fluorescence (FDH is formaldehyde dehydrogenase) | 2.6% of 220,000 active | AID 1347165; further: potency means the concentration at half of the fitted maximal effect; 0% is about no effect; nearly all actives have a fitted effect of over 70% in size
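Compound dilutions met 200 nM (final) KDM5BΔAP for 10 min at room temperature before substrate addition. The substrate mix held 12.5 µM H3K4me3 with cofactors 25 µM α-ketoglutarate and 50 µM Fe²⁺. NADH signal gain over 30 min defined activity.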
IP6K1 inhibitor: IP6K1 kinase inhibition | IP6K1 kinase, ADP-Glo luminescence, 2 h; stronger effect = lower value | activity change, % (series mostly up to about 58 µM) | 0.81% of 140,000 active | AID 1645851 | Q92551; in the data active means activity change below about -25%; further: on the % scale 0 is the no-effect control and ±100 the full control effect
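ADP-Glo luminescence measures ADP made by human IP6K1 during a 2 h RT reaction with ATP/IP6 (mix at 1.3 mM/130 uM); top library doses 57.5 and 19.1 uM final.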
The depositor's hits bear a star; i = inactive; ? = inconclusive; . = not tested or not shown; [ ] = another dose, or the depositor's remark. Only some compounds are listed: those with a hit (about 2.8% of all), similar ones and a draw of the others. Unless noted, the call rests on the fitted dose curve; in most records, active means well fitted curve in the direction sought with a large enough effect; inconclusive means small, poorly fitted or top-dose-only effect, or another doubt; inactive means no such curve, though single readings can be large; an effect the other way counts as inactive or inconclusive.

SMILES	SNCA expr inhib	SNCA viab count	KDM5B inhibitor	IP6K1 inhibitor
CCOC(=O)C1C(C)=C/C(=N\O)CC1C(C)C (configuration not stated)	.	.	i	.
CN(C)C(=O)c1ccn2cncc2c1	-18%[87.6 µM]	8%[87.6 µM]	35µM*	5
CC1(COc2ccccc2)COc2ccc(C(=O)NCc3ccncc3)cc2N1 (configuration not stated)	-17%[87.6 µM]	-14%[87.6 µM]	?	13
CCS(=O)(=O)c1ncc(Cl)c(C(=O)Nc2ccc(S(=O)(=O)N(C)c3ccccc3)cc2)n1	2.8µM*	10µM*	?	-21
CCCc1nnc([C@H]2CCN(Cc3ncc[nH]3)C2)o1	19%[87.6 µM]	2%[87.6 µM]	?	1
CN(C)CCNC(=O)c1nc2nc(-c3ccccc3)c(-c3ccccc3F)cc2n1C	-12%[87.6 µM]	-22%[87.6 µM]	i	8
O=C1[C@H]2CC[C@H](CN(Cc3ccc(-n4ccnc4)cc3)C2)N1CC1CCC1	0%	-11%	20µM*	3
CCCc1noc(-c2cccn3c(CNC(=O)CCc4ccccc4)nnc23)n1	-17%	-15%	18µM*	1
CCOc1ccccc1CNC(=O)c1cc(NC(C)=O)cc2nc(C)ccc12	5%	0%	14µM*	14
O=S(=O)(c1cccc(Br)c1)N1CCOCC1	.	.	i	.
COc1ccc(C(CC(=O)N(C)C)c2ccccc2)cc1 (configuration not stated)	-26%	-2%	i	15
COc1ccc(-c2nn(-c3ccc(F)cc3)c(OC(C)=O)c2-c2ccc(NC(C)=O)cc2)cc1OC	19%	-12%	20µM*	29
CCOc1ccc2oc(=O)cc(CN3CCN(CC(=O)N4CCC(C)CC4)CC3)c2c1	.	.	i	.
CCc1ccc(CCC(=O)N(C)Cc2cccs2)cc1	.	.	i	.
CC(C)CNC(=O)c1ccc2nnc(C3CC3)n2c1	41%[87.6 µM]	3%[87.6 µM]	.	5
O=C(NC1CCCCCC1)c1ccc2nc(-c3cccnc3Cl)oc2c1	22%[87.6 µM]	0%[87.6 µM]	.	2
O=C(NCCNC(=O)C1CC1)c1ccc(-c2cncnc2)cc1	.	.	.	-19
O=C(CC[C@@H]1CNC(=O)[C@@H]2C[C@H](NCc3ccccn3)CN12)NCc1ccccc1	-15%[87.6 µM]	-12%[87.6 µM]	25µM*	-7
O=C(c1nc(-c2ccc(F)cc2)c2cnccn12)N1CCOCC1	5%[87.6 µM]	0%[87.6 µM]	40µM*	0
COc1ccc(C(=O)Nc2ccc(-c3noc([C@@H]4CCCN4C)n3)cn2)cc1	6%[87.6 µM]	-16%[87.6 µM]	i	-14
Cn1c(SCC(=O)Nc2ccc(NC(=O)c3ccccc3)cc2)nnc1-c1ccncc1	.	.	i	.
COc1ccc(NC(=O)N2CCc3c(nc4cc(-c5ccccc5)[nH]n4c3=O)C2)c(OC)c1	-23%	-6%	?	22
c1cncc(-c2cc(-c3cccc4cc[nH]c34)cn3cncc23)c1	-11%[87.6 µM]	-8%[87.6 µM]	35µM*	-15
COc1nc2nc(CCc3ccccc3)n(C)c2cc1-c1ccnc(C)c1	74%[87.6 µM]	-22%[87.6 µM]	40µM*	5
O=C1NCCCc2[nH]c(-c3cc(-c4cccc(F)c4)no3)nc21	16%	2%	?	13
SMILES	SNCA expr inhib	SNCA viab count	KDM5B inhibitor	IP6K1 inhibitor
O=C(Nc1c(Cl)cc(Cl)cc1Cl)C12CC3CC(CC(C3)C1)C2	.	.	i	.
O=C1c2cnc(-c3ccc(Oc4ccccc4)cc3)nc2OCCN1CC1CC1	?	?	35µM*	2
COC[C@@H]1CN(c2ncccn2)C[C@H]1C(=O)N(C)Cc1ccco1	-12%	-15%	18µM*	17
COc1ccc(C(=O)/C(C#N)=C\c2ccc(Cl)cc2Cl)cc1	.	.	i	.
COc1cc(C(=O)NC2CCN(C)CC2)ccc1Nc1ncc2c(n1)N(C1CCCC1)CCC(=O)N2C(C)C	8%	-5%	.	.
CC(C)(C)c1nc(C(=O)N2CCOCC2)n2ccncc12	4%[87.6 µM]	7%[87.6 µM]	89µM*	3
CCOC(=O)C1=CN(c2cc(C)cc(C)c2)C=C(C(=O)OCC)C1c1ccc2c(c1)OCO2	.	.	i	.
CCCCCCCCCCCCSCC(=O)O	.	.	i	.
Cc1cccc(-c2nocc2CCC(=O)N2CCN(c3cccc(C)c3)CC2)c1	6%	-8%	i	11
O=C(c1cc(C2CC2)nc2onc(C3CCNCC3)c12)N1CCOCC1	-5%	5%	56µM*	1
C[C@@H](NC(=O)c1nc2ccccc2[nH]1)c1onc(-c2ccc(F)cc2)c1C(=O)O	1%[87.6 µM]	1%[87.6 µM]	35µM*	7
CN1C(=O)COc2ccc(C(=O)N3CC(C)(C)[C@@](C)(O)C3)cc21	-11%	0%	32µM*	0
CCCc1nc(C(=O)NC2CCCc3nc(N(C)C)ncc32)cs1 (configuration not stated)	1%	-18%	25µM*	-12
CSc1ccc(Cl)c(C(=O)OCC(=O)NCc2ccc3c(c2)OCO3)c1	.	.	i	.
O=C(CCCc1ccccc1)Nc1ccnn1C1CCN(C(=O)Cc2ccccc2F)CC1	22%	6%	i	-3
CC(C)CCNC(=O)[C@H]1CN(Cc2ccccc2)C[C@H]1C(=O)O	18%	11%	.	3
Cc1ccc(C)c(OCCSc2nc3ccccc3n2CC(=O)N2CCOCC2)c1	?	?	i	13
COCCN1Cc2ccc(NCC(C)C)nc2C(C)(C(=O)Nc2cccc(F)c2)C1 (configuration not stated)	-17%[87.6 µM]	-3%[87.6 µM]	32µM*	6
COCCNC(=O)c1ccc2c(c1)N(C)C(CC(=O)NCC(F)(F)F)CO2 (configuration not stated)	-14%	3%	20µM*	37
COc1ccc(-c2ccc(C(=O)N3CCC(NC(=O)C4CC4)C3)cc2)nn1 (configuration not stated)	.	.	.	2
c1cn(-c2ccc(Oc3nn[nH]n3)cc2)c(-c2cc3n(n2)CCNC3)n1	-25%	16%	18µM*	2
CCN(CC)CCNC(=O)c1ccc2c(c1)n(Cc1cccc(F)c1)c(=O)c1ccnn12	?	-4%	28µM*	1
COC(=O)CO[C@@H]1CO[C@H]2[C@@H]1OC[C@@H]2NC(=S)Nc1cc(C)cc(C)c1	16%[87.6 µM]	7%[87.6 µM]	28µM*	24
Cc1cccc(N2CCN(C(=O)c3noc(-c4ccc[nH]c4=O)n3)CC2)c1C	-9%	1%	28µM*	0
O=C(Nc1ccc2ncnc(N3CCCC3)c2c1)c1cccc(Br)c1	-23%	-14%	32µM*	12
COc1ccc2c(c1)c(CN1CCCCCCN(C)C(=O)[C@@H]3CCC[C@@H]31)cn2C	?	?	?	0
COc1cccc(Nc2ccc3c(n2)C(C)(C(=O)NCc2cccs2)CN(C)C3)c1 (configuration not stated)	-4%[87.6 µM]	-20%[87.6 µM]	28µM*	-8
Cc1cccc(-c2nc3cnccn3c2NCCC(=O)N2CCCCC2)c1	0%	23%	28µM*	6
CN(C)c1ccc(CC(=O)N2CC[C@@](C)(O)[C@@H](O)C2)cc1	13%	-11%	i	14
CN(CCO)c1nc2c(c(=O)[nH]c(=O)n2C)n1Cc1ccccc1Cl	.	.	i	.
